Assay results as given in PubChem BioAssay AID2158 (National Center for Advancing Translational Sciences (NCATS), 2009).
Values joined by “and” are separate entries in the source; they are usually repeats but may differ in a detail not shown here. Equal entries are not always repeated. Records with an inconclusive call do not appear. More than one record can exist for a structure, and the calls need not agree. Active and inactive are the calls of the source. The call rests on the fitted dose curve; in most records, active means well fitted inhibition curve with a large enough effect; inconclusive means small, poorly fitted or top-dose-only effect; inactive means no such curve, though single readings can be large or run the other way.

These compounds were tested against Cruzipain (Trypanosoma cruzi) (UniProt P25779) (assay: Confirmation qHTS Assay for Inhibitors of Cruzain). Settings: purified cruzain, Z-FR-AMC fluorescence, 0.01% Triton.
Chain of Cruzipain (Trypanosoma cruzi) (P25779 123-467 limits assumed): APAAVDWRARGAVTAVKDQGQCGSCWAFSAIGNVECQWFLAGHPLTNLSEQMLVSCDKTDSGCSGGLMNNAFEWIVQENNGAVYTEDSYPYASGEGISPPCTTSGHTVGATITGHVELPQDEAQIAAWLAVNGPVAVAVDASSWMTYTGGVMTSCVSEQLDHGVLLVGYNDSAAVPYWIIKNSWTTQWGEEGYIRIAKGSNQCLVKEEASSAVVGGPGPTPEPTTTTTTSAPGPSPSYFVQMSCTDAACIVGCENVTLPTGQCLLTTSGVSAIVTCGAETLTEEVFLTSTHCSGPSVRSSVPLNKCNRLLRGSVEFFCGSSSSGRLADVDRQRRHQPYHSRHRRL
Procedure, shortened: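 Purified cruzain, 1.5 nM, pre-incubated 15 min at room temperature with compound in 100 mM sodium acetate pH 5.5, 5 mM DTT, 0.01% Triton X-100. Then 2 uM Z-FR-AMC added; AMC fluorescence (ex 360/em 450 nm) increase over 60 s gave reaction progress.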
Further: nearly all actives have a fitted effect of over 40% in size.
Potency means the concentration at half of the fitted maximal effect.
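Wherever Activity change, negative = inhibition is given: plate controls were uninhibited enzyme control for no effect and buffer wells lacking enzyme for full effect.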

Potency, active:
O=C(NCCc1nc2ccccc2n1Cc1ccccc1F)c1ccc(F)cc1 1.58 µM, C=C(C)C(=O)OC1(C(F)(F)F)Oc2cc(C)ccc2NC1=O (stereo not given) 14.1 µM, N#Cc1nc(N)nc(N(c2ccccc2)c2ccccc2)n1 3.55 µM and 3.16 µM, O=C(CNC(=O)c1ccccc1)OC(C(=O)Nc1cc(C(F)(F)F)ccc1Cl)c1ccccc1 (stereo not given) 5.01 µM, CCC(C)[C@@H](NC(=O)OC(C)(C)C)c1nnc(S(=O)(=O)Cc2cccc(C)c2)o1 (stereo not given in full) 14.1 µM, N#Cc1nc(Nc2cccc([N+](=O)[O-])c2)nc(NC2CCCC2)n1 0.0631 µM, CCc1ccc(C(=O)COC(=O)CNC(=O)C2CCCCC2)cc1 7.08 µM, COc1cccc(Nc2nc(C#N)nc(NC3CCCC3)n2)c1 0.199 µM, CC(C)(C)Nc1nc(C#N)nc(Nc2ccccc2)n1 2.24 µM, O=C(COC(=O)CNC(=O)C1CCCCC1)NC1CCCC1 12.6 µM, CCOC(=O)C(C(=O)OCC)N(C#N)c1nc(OC)nc(N(C)C)n1 15.8 µM, COc1ccccc1NC(=O)C(OC(=O)CNC(=O)c1ccccc1)c1ccccc1 (stereo not given) 10 µM, CCCCNC(=O)c1ccc2nc(-c3ccco3)c(-c3ccco3)nc2c1 7.94 µM, O=C(Cc1ccccc1)NCC(=O)OCC(=O)c1cccc2ccccc12 25.1 µM, COc1ccc(/C=C/C(=O)Nc2ccc(-n3nncc3-c3ccc(Br)cc3)cc2)cc1OC 12.6 µM, Cn1nc(-c2ccc(F)cc2)nc2c(=O)n(C)c(=O)nc1-2 0.631 µM, CCN(c1ccccc1)c1nc(C#N)nc(N(CC)c2ccccc2)n1 5.01 µM, O=C(NCCO)c1ccc2nc(-c3ccco3)c(-c3ccco3)nc2c1 14.1 µM, O=C(NCc1ccco1)c1ccc2nc3sc4c(c3c(=O)n2c1)CCCC4 28.2 µM, COc1ccc(NC(=O)C(OC(=O)CNC(=O)c2ccccc2)c2ccccc2)cc1F (stereo not given) 11.2 µM, C=CC(C)(C)c1[nH]c2ccccc2c1C1=C(O)C(=O)C(c2c[nH]c3c(CC=C(C)C)cccc23)=C(O)C1=O 25.1 µM, Cc1ccc(C(=O)Oc2oc(-c3ccco3)nc2C=Nc2ccc(Cl)cc2)cc1 11.2 µM, Cc1ccc(OCCCCn2c(CCNC(=O)C3CCCCC3)nc3ccccc32)cc1 1.12 µM, O=C(CSc1nnc(-c2ccco2)c(-c2ccco2)n1)Nc1ccccc1 12.6 µM, CCCn1c(SCC(=O)N2CC(=O)Nc3ccccc32)nc2ccccc21 28.2 µM, CNc1nc(C#N)nc(Nc2ccccc2)n1 1.26 µM

Activity change, negative = inhibition, inactive:
CCOc1cccc(-c2nn3c(-c4cc(C)[nH]n4)nnc3s2)c1 -3.99%, O=C(NNC(=O)c1cc2ccccc2[nH]1)OCc1ccccc1 2.31%, O=C(CNC(=O)c1ccccc1)OC(C(=O)Nc1cc(C(F)(F)F)ccc1Cl)c1ccccc1 (stereo not given) -10.9% and -27.8%, CN(C)c1ccc(-c2nn3c(-c4cc(-c5ccccc5)n[nH]4)nnc3s2)cc1 -5.13%, C(/Oc1ccccc1)=C1\Nn2c(nnc2-c2cc(-c3ccccc3)n[nH]2)S1 -9.74% and -7.34%, CCC(C)NC(=O)c1ccc2nc(-c3cccs3)c(-c3cccs3)nc2c1 (stereo not given) -5.12%, O=C(COC(=O)CNS(=O)(=O)c1ccc(F)c(F)c1F)Nc1ccc(OC(F)F)cc1 -11.4%, O=C(Cc1nnc(CNC(=O)c2ccccc2)s1)Nc1ccc(C(F)(F)F)cc1Cl -3.96%, COc1cccc(OC)c1-c1nn2c(-c3n[nH]c4c3CCC4)nnc2s1 -13% and -10.1%, Cc1ccc(S(=O)(=O)NCC(=O)OCC(=O)Nc2ncc(Cl)cc2Cl)cc1 -50.6%, N#CN1CCC(NC(=O)c2ccc(F)cc2)CC1 0.471%, N#CCSc1nc2scc(-c3cccs3)c2c(=O)n1CCc1ccccc1 -7.68%, Cc1ccccc1-n1c(C)cc(/C=C2/C(=N)N3C(c4ccccc4)=CSC3=NC2=O)c1C -3.9%, Cc1ccccc1OCC(=O)NCC(=O)OC(c1ccccc1)c1ccccc1 -14.6%
